The sample as a whole holds a higher share of hits than the screen did.
TTR transcr act: increases transthyretin transcription; SH-SY5Y TTR promoter Gaussia luciferase, luminescence; 100% = recombinant luciferase protein wells; activation, % at 16.7 µM; 92,000 compounds, 1.3% hits; AID 1117267;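 active = activation above the mean of all tested compounds plus 3 SD, cut at about 9.5% in these data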;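 note: cells exposed to compounds for one day before reading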
HuH7 TTR inh: counter-screen for TTR activators: TTR transcription inhibitors in HuH7 cells. shares compounds with TTR transcr act. HuH7 TTR promoter-Gaussia luciferase reporter, luminescence. inhibition, % at 16.7 µM. 1,100 compounds, 4% hits;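 active = average inhibition above the solvent-only control wells' mean plus 3 SD, cut at about 15% in these data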;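 note: inhibitors lower well luminescence so higher value means more inhibition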
TTR up confirm: human TTR transcription activation, confirmation. shares compounds with TTR transcr act. SHSY5Y TTR promoter Gaussia luciferase, luminescence; 100% = purified Lucia enzyme wells, no cells. activation, % at 16.7 µM. 1,100 tested, under 10 active;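 active = mean activation above a set limit taken from the earlier primary screen, cut at about 11% in these data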
Large screens that a line does not name were inactive (follow-up assays come after a bar, where shown).

COc1ccc(N=C2SCC(=O)N2Cc2ccccc2)cc1	none
COc1ccc(C(=O)NC2CCCc3c2cnn3-c2cc(F)cc(F)c2)c(OC)c1OC (stereo not given)	TTR transcr act 13 | HuH7 TTR inh 29 | TTR up confirm inactive
O=C(Nc1nccs1)c1ccc(Cl)c([N+](=O)[O-])c1	none
CCc1cccc(NS(=O)(=O)c2ccc3c(c2)NC(=O)CC(=O)N3)c1	none
Cc1ccc(CN(C(=O)c2csnn2)C(C(=O)NC2CCCC2)c2ccccn2)cc1 (stereo not given)	none
Cc1ccccc1NC(=O)C1Cc2ccccc2CN1C(=O)OCc1ccccc1 (stereo not given)	TTR transcr act 10.8 | HuH7 TTR inh inactive | TTR up confirm inactive
O=C(O)c1ccccc1SC1CC(=O)N(c2cccc3ccccc23)C1=O (stereo not given)	none
COc1cc(S(=O)(=O)NC2CCCCC2C)ccc1-n1cnnn1 (stereo not given)	TTR transcr act 14.0 | HuH7 TTR inh inactive | TTR up confirm inactive
O=C(Nc1ccccc1Cl)c1cc(C2CCCN(C(=O)c3ccccc3)C2)on1 (stereo not given)	none
CCN1CCCC(NC(=O)c2scc3c2CCCC3)C1 (stereo not given)	none
COc1cc(S(=O)(=O)NC2CCCCC2C)ccc1Cl (stereo not given)	none
O=C(Nc1cn(-c2ccccc2)nc1-c1ccc(Cl)cc1)c1ccccc1	none
CCOc1cc(C(=O)NCCc2ccc(S(N)(=O)=O)cc2)cc(OCC)c1OCC	TTR transcr act 19 | HuH7 TTR inh inactive | TTR up confirm inactive
CCCCOC(=O)C1=C(C)Nc2ncnn2C1c1cc(OC)ccc1OC (stereo not given)	none
Cc1cc(C)cc(N(CC(=O)N2CCCCCC2)S(C)(=O)=O)c1	none
Cc1cc(C(=O)NCCN2CCOCC2)c2ccccc2n1	none
COC(=O)[C@]12C[C@H](CC(=O)NCc3cccc(C(F)(F)F)c3)C(=O)N(Cc3cccc4ccccc34)C1=C[C@H](C(C)C)O[C@@H]2C1CC1	none
Cc1cccc(C(=O)NNC(=O)c2ccccc2C)c1	none
O=C(CN1C(=O)NC2(CCCC2)C1=O)Nc1ccccc1N1CCCC1	none
Cc1ccccc1NC(=O)C1CC(=O)N(Cc2ccccc2)C1 (stereo not given)	none
O=C(Cc1ccc(NC(=O)C2CCN(C(=O)C3CC3)CC2)cc1)Nc1cccc(C(=O)N2CCCC2)c1	none
c1ccc(CCc2nc3ccccc3[nH]2)cc1	none
CCCCCCC(=O)O	none
Cc1ccnc(NC(=S)N2CC3CN(c4cccc(C(F)(F)F)c4)CC3C2)c1 (stereo not given)	none
CC(C)C(=O)NC(=S)Nc1ccccc1C(=O)NC1CCCCC1	none
CC(C)[C@H](NC(=O)N1CC(=O)Nc2ccccc21)C(=O)N[C@@H](Cc1ccccc1)C(=O)O	none
C[C@]12CC[C@H](O)CC1=C[C@H](O)C1C2CC[C@@]2(C)C1CC[C@@]2(O)C#Cc1ccc(CN)cc1 (stereo not given in full)	TTR transcr act 11.7 | HuH7 TTR inh inactive | TTR up confirm inactive
C[C@@H]1CN([C@@H](C)CO)C(=O)CCCn2cc(nn2)CO[C@H]1CN(C)C(=O)c1ccc(N2CCN(C)CC2)cc1	none
COc1ccc(NC(=O)c2cc(C)on2)cc1	TTR transcr act 13 | HuH7 TTR inh inactive | TTR up confirm inactive
O=C(Cc1ccc(Br)cc1)Nc1ccc(Cl)cc1	none
CC1(c2ccccc2)NC(=O)N(CC(=O)N(c2ccccc2)C2CCS(=O)(=O)C2)C1=O (stereo not given)	TTR transcr act 13.7 | HuH7 TTR inh inactive | TTR up confirm inactive
Nc1nc(NCC2CCCO2)nc(Nc2ccc(Cl)cc2)c1[N+](=O)[O-] (stereo not given)	none
CCOC(=O)C(Cc1ccccc1)NC(=O)CNC(=O)CNC(=O)OCc1ccccc1 (stereo not given)	none
COc1ccc(OCCNS(=O)(=O)c2ccccc2)cc1	none
Nc1nc(Nc2ccccc2)nc(N2CCOCC2)c1[N+](=O)[O-]	none
O=C(OCCCCSc1nnc(-c2cccc3ccccc23)o1)c1ccc(F)cc1	none
CC1C(=O)N(Cc2cn(CCC3OCCO3)nn2)CCS(=O)(=O)N1Cc1ccc(-c2ccncc2)cc1 (stereo not given)	none
COc1ccccc1N(C(=O)c1snc(C(N)=O)c1N)C(C(=O)NCCC(C)C)c1ccco1 (stereo not given)	none
CCOc1ccccc1NC(=O)Cc1coc2cc(C)ccc12	TTR transcr act 14 | HuH7 TTR inh inactive | TTR up confirm inactive
COc1ccc(OC)c(NC(=O)C2CCC(CNc3c(N4CCC(C)CC4)c(=O)c3=O)CC2)c1 (stereo not given)	TTR transcr act 15 | HuH7 TTR inh inactive | TTR up confirm inactive
COC(=O)[C@@]1(Cc2ccc(F)cc2)[C@H]2c3cc(C(=O)N4CCCC4)n(Cc4ccc(C)o4)c3C[C@H]2CN1C(=O)c1ccccc1	none
COC(=O)[C@]12C[C@H](CC(=O)NCCCN3CCCC3=O)C(=O)N(Cc3ccc(Cl)cc3Cl)C1=C[C@H](C1CCCC1)O[C@@H]2C	none
COC(=O)COc1cccc(-n2cnnn2)c1	TTR transcr act 11.2 | HuH7 TTR inh inactive | TTR up confirm inactive
C=CC[C@@H](CC(=O)NCCO)C(=O)N[C@@H](C)COC(=O)[C@@H](CC=C)Cc1ccc(F)cc1	TTR transcr act 21 | HuH7 TTR inh inactive | TTR up confirm inactive
CCCC1CCC2(CC1)CCC2OC(=O)Nc1ccccc1OC (stereo not given)	none
CCOc1ccc2nc(NC(=O)CSc3nc(SC)ns3)sc2c1	TTR transcr act 20 | HuH7 TTR inh inactive | TTR up confirm inactive
O=C(NC1CCCc2c1cnn2-c1ccc(F)cc1F)c1ccccc1 (stereo not given)	none
CC(C)(C)OC(=O)n1cc(C(=O)c2ccccc2O)cn1	none
CCCCOc1ncnc2c1[nH]c1ccc(OC)cc12	none
Cc1c(Cl)cccc1NC(=O)NN1CCN(C)CC1	none
CC1CCN(c2c(NCC3CCC(C(=O)NCc4ccccc4)CC3)c(=O)c2=O)CC1 (stereo not given)	none
Cc1cc(CN2CCN(CCC#N)CC2)c(O)c(C2(C)CCCCC2)c1	none
COc1ccccc1NC(=O)Cc1csc(NC(=O)c2ccccc2)n1	none
O=S(=O)(NCCNc1nccc(C(F)(F)F)n1)c1ccccc1	TTR transcr act 9.8 | HuH7 TTR inh inactive | TTR up confirm inactive
O=S(=O)(NC1=NCCC1)c1ccc(F)cc1F	none
CCOC(=O)C1=C(C)NC(C)=C(C(=O)OC)C1c1ccco1 (stereo not given)	TTR transcr act 12 | HuH7 TTR inh inactive | TTR up confirm inactive
COc1cc(CN(C2CC2)S(=O)(=O)c2ccccc2Br)cc(OC)c1	none
CC(=O)C1CCC2C3CCC4=CC(=O)C=CC4(C)C3CCC12C (stereo not given)	none
CCCn1cnnc1CNC(=O)[C@H]1O[C@@H](n2ccc(=O)[nH]c2=O)[C@H](O)[C@@H]1O	none
O=c1[nH]c2ccccc2nc1NCc1ccccc1	none
CCOc1ccc(NS(=O)(=O)c2ccc3[nH]c(=O)oc3c2)cc1	none
O=C(COCc1nc2ccccc2c(=O)[nH]1)NCC1CCCCC1	TTR transcr act 13 | HuH7 TTR inh inactive | TTR up confirm inactive
O=C(NCc1cccs1)NC1CCCCC1	none
CC(C)(C)C(=O)N1N=C(c2ccc(NS(C)(=O)=O)cc2)CC1c1cccs1 (stereo not given)	none
